Source: PubChem (National Center for Advancing Translational Sciences (NCATS))
BAZ2B block: BAZ2B (human) inhibition. Q9UIF8. AlphaScreen BAZ2B-H3K14Ac peptide displacement. Potency, µM (series often up to 114 µM), for the others: top-dose activity change, negative = inhibition, most hits filed as inhibitors. 360,000 tested, 4.4% active. AID 504333; further: on the % scale 0 is the no-effect control and ±100 the full control effect; nearly all actives have a fitted effect of over 60% in size
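Multi-concentration screen (max 110 uM) measuring displacement of acetylated histone H3 peptide from BAZ2B by AlphaScreen, using 50 nM protein, 50 nM peptide and 10 ug/mL streptavidin donor plus Ni-chelate acceptor beads.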
TDP1 inh: TDP1 (human) enzyme inhibition | Q9NUW8 | 350,000 tested, 0.28% active | Potency, µM (highest dose often 130 µM), without a hit: top-dose activity change, negative = inhibition, hits mostly inhibitors | recombinant TDP1, AlphaScreen DNA substrate cleavage; further: on the % scale 0 is the no-effect control and ±100 the full control effect; nearly all actives have a fitted effect of over 40% in size
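Signal: AlphaScreen proximity between streptavidin donor and anti-FITC acceptor beads on intact substrate. Reaction: Tdp1 1 nM, substrate 15 nM final, 5 min RT after 15 min compound preincubation.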
Sfp inh: Sfp phosphopantetheinyl transferase inhibition | Biochemical Sfp PPTase activity, qHTS | 310,000 tested, 3.5% active | AID 1490 | Q9F4F7 | Potency, µM, inactives show largest response in the series, negative = inhibition, hits mostly inhibitors;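 further: the enzyme is Sfp with the accession as filed and its product quenches rhodamine fluorescence; 0% = enzyme reaction without inhibitor and -100% = no enzyme wells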
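Fluorescence-quenching assay with 15 nM Sfp, 5 uM rhodamine-CoA and 12.5 uM BHQ-2-labelled ybbR peptide in pH 7.6 Hepes/MgCl2 buffer. Enzyme was pre-incubated with compound for 15 min at room temperature. Rate was taken from the 30-min fluorescence change (525/598 nm).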
HP1b binding inh: blocks HP1-beta chromodomain binding to methylated histone tails; P83916; 390,000 tested, 0.56% active; AlphaScreen HP1-beta / biotin-H3K9me3 peptide binding; Potency, µM (top dose mostly 114 µM), without a hit: at the highest dose activity change, negative = inhibition, usual class: inhibitors; AID 540317; further: nearly all actives have a fitted effect of over 70% in size
Target sequence (P83916 whole entry, looked up): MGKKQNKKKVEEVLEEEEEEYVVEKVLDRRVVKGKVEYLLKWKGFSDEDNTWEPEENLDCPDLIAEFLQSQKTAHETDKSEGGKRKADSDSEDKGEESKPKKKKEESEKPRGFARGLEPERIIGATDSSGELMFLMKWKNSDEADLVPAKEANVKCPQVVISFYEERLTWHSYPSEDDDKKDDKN
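Compound inhibition of the preformed complex between 50 nM HP1-beta and 50 nM biotinylated H3K9me3 peptide was read by AlphaScreen. Buffer was PBS pH 7.4 with 0.01% Tween-20. Incubations ran 30 min at room temperature, with 10 ug/mL donor/acceptor beads.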
JMJD2A Tudor: blocks the human JMJD2A Tudor domain. AlphaScreen JMJD2A-Tudor / H3K4me3 peptide binding. Potency, µM (highest dose often 114 µM), inactives show top-dose activity change, negative = inhibition, actives largely listed as inhibitors. 390,000 tested, 4.4% active. AID 504339; further: on the % scale 0 is the no-effect control and ±100 the full control effect; nearly all actives have a fitted effect of over 50% in size
G9a inh: blocks human histone lysine methyltransferase G9a; G9a H3K9 monomethylation, AlphaScreen, 2 h; Potency, µM (highest dose often 102 µM), for the others: top-dose activity, negative = inhibition, hits mostly inhibitors; 350,000 tested, 8.8% active; further: on the % scale 0 is the no-effect control and ±100 the full control effect; nearly all actives have a fitted effect of over 75% in size
Target sequence (Q96KQ7 913-1193 limits assumed): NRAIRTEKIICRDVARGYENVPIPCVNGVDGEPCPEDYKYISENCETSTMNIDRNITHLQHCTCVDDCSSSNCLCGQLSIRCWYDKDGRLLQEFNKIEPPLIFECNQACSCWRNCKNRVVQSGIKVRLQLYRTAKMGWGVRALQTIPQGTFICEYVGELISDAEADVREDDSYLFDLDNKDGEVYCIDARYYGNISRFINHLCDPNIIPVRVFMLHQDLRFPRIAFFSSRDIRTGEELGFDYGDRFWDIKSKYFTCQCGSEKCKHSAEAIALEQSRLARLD
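AlphaScreen detection with an anti-monomethyl H3K9 antibody quantified product after a 2 h room-temperature reaction containing 500 nM biotinylated H3K9 peptide, 20 µM SAM and 20 nM enzyme, which had been preincubated 15 min with compound.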
Starred values were filed as active, the others as inactive; [ ] = another dose, or the depositor's remark. This is a sample that favours compounds with a hit; in the whole collection about 12% have one here. The call rests on the fitted dose curve; in most records, active means well fitted curve in the direction sought with a large enough effect; inconclusive means small, poorly fitted or top-dose-only effect, or another doubt; inactive means no such curve, though single readings can be large; an effect the other way counts as inactive or inconclusive. Potency means the concentration at half of the fitted maximal effect.

For c1ccc(OCCCCn2cnc3ccccc32)cc1 the results were BAZ2B block -2.7%, TDP1 inh 4.4%, Sfp inh 10.1%, HP1b binding inh 62.6%, JMJD2A Tudor 1.0% and G9a inh 4.3%[59 µM].
For CC(C)Nc1nc2c(c(=O)n(C)c(=O)n2C)n1C the results were BAZ2B block -3.3%, TDP1 inh 2.7%, Sfp inh 2.8%, HP1b binding inh 39.9%, JMJD2A Tudor -17.0% and G9a inh -3.9%.
For O=C(NCCc1ccc(Cl)cc1)c1ccc(Cn2c(=O)[nH]c3ccccc3c2=O)cc1 the results were BAZ2B block -2.4%, TDP1 inh 28.2µM*, HP1b binding inh 7.2%, JMJD2A Tudor -19.3% and G9a inh -4.2%[12.7 µM].
For Cc1nnc(SCCN2CCOCC2)n1C the results were BAZ2B block inconclusive, TDP1 inh 0.0%, Sfp inh inconclusive, HP1b binding inh inconclusive, JMJD2A Tudor 1µM* and G9a inh 35.5µM*.
`Nn1c(-c2cccc([N+](=O)[O-])c2)nc2ccccc2c1=O` gave BAZ2B block 18.7%, Sfp inh 2.8%, HP1b binding inh 14.9%, JMJD2A Tudor -9.1% and G9a inh -1.0%.
CCN(CC)c1ccc(NC(=O)C(Cc2ccccc2)NS(=O)(=O)c2ccc(Br)s2)c(C)c1 (stereo not given) was read as BAZ2B block -14.5%, TDP1 inh 7.5%, HP1b binding inh 1.6%, JMJD2A Tudor inconclusive and G9a inh inconclusive.
`O=C(Cc1cccs1)N1CCN(S(=O)(=O)c2ccc(Cl)c(C(F)(F)F)c2)CC1` gave BAZ2B block 2.5%, TDP1 inh -0.8%, HP1b binding inh 29.7%, JMJD2A Tudor -3.6% and G9a inh -5.1%[12.7 µM].
CN(C)S(=O)(=O)c1ccc(C(=O)/C=C/c2cccnc2)cc1 was read as BAZ2B block -6.8%, TDP1 inh -5.9%, Sfp inh 5.0%, HP1b binding inh 60.6%, JMJD2A Tudor -0.7% and G9a inh inconclusive.
For Brc1ccc(-c2ccc(C3Nc4cccc5cccc(c45)N3)o2)cc1 the results were BAZ2B block -30.5%, TDP1 inh 3.6% and G9a inh -24.8%[0.501 µM].
Screening CCOc1ccc2nc(NC3=NC(c4ccc(OC)cc4)CC(=O)N3)nc(C)c2c1 (stereo not given) returned BAZ2B block -0.7%[57.1 µM], TDP1 inh 6.0%, Sfp inh 22.4µM*, HP1b binding inh inconclusive, JMJD2A Tudor 79.4µM* and G9a inh 10µM*.
For O=C(COC(=O)c1nc(Cl)c(Cl)c(Cl)c1Cl)c1ccc[nH]1 the results were BAZ2B block -22.9%, HP1b binding inh 29.4%, JMJD2A Tudor -17.2% and G9a inh 14.1µM*.
`COc1cccc(=O)c2c(C)n(CC(=O)c3ccccc3)c(C)c12` gave BAZ2B block inconclusive, TDP1 inh 6.0%, Sfp inh 44.7µM*, HP1b binding inh -5.1%, JMJD2A Tudor -34.5% and G9a inh inconclusive.
For N[C@H](C(=O)O)[C@H](Cc1ccccc1)C(=O)O the results were G9a inh 7.08µM*.
NCCCC[C@H](NC(=O)[C@@H]1CCCN1C(=O)[C@@H](N)CCCN=C(N)N)C(=O)N1CCC[C@H]1C(=O)N[C@@H](CCC(N)=O)C(=O)N[C@@H](CCC(N)=O)C(=O)N[C@@H](Cc1ccccc1)C(=O)O was read as TDP1 inh 10.8% and Sfp inh -22.7%.
Screening CC1(C)CC(N2CCCCC2)=CC(=[N+]2CCCCC2)C1 returned BAZ2B block -16.6%, TDP1 inh 6.9%, Sfp inh 7.4%, HP1b binding inh 7.8%, JMJD2A Tudor -16.5% and G9a inh inconclusive.
Screening Cc1ccc(S(=O)(=O)CCC(=O)N(CCCN2CCOCC2)c2nc3ccccc3s2)cc1 returned BAZ2B block -3.5%, TDP1 inh 5.3%, HP1b binding inh 39.5%, JMJD2A Tudor -5.5% and G9a inh 44.7µM*.
`COc1ccccc1NC(=O)C1=C(C)NC2=C(C(=O)CC(c3ccc(OC)c(OC)c3)C2)C1c1coc2ccccc2c1=O` (stereo not given) gave BAZ2B block -34.3%, TDP1 inh 5.3%, Sfp inh 6.0%, HP1b binding inh 23.7%, JMJD2A Tudor 3.5% and G9a inh 44.7µM*.
COc1ccccc1CNC(=O)Cc1c(C)c2cc3c(C)coc3c(C)c2oc1=O was read as BAZ2B block -14.1%, TDP1 inh 2.3%, HP1b binding inh 39.8%, JMJD2A Tudor -5.3% and G9a inh 1.8%[59 µM].
For COCCNCC#CCOc1ccc(OC)cc1 the results were BAZ2B block 50.1µM*, TDP1 inh 4.7%, Sfp inh -4.9%, HP1b binding inh inconclusive, JMJD2A Tudor 7.94µM* and G9a inh inconclusive.
For CNC(=O)CS(=O)CC(=O)Nc1cc(OC(C)C)c(Cl)cc1Cl (stereo not given) the results were BAZ2B block -2.8%, TDP1 inh -2.7%, Sfp inh 4.8%, HP1b binding inh 38.1%, JMJD2A Tudor -5.6% and G9a inh 6.0%.
`CCN(CC)S(=O)(=O)c1cccc(-c2cn3cc(C)ccc3n2)c1` gave BAZ2B block -28.5%, TDP1 inh 2.3%, Sfp inh -20.4%, HP1b binding inh 10.5%, JMJD2A Tudor -23.3% and G9a inh inconclusive.
For CN(C)c1ccc(C(=S)Nc2ccccc2)cc1 the results were BAZ2B block inconclusive, TDP1 inh 5.6%, Sfp inh -12.5%, HP1b binding inh 0.7%, JMJD2A Tudor -19.7% and G9a inh -2.5%.
Cc1cc(C(=O)CSc2nnc(CCC(N)=O)n2C)c(C)n1C1CC1 was read as BAZ2B block -6.8%, TDP1 inh -4.4%, HP1b binding inh 8.9%, JMJD2A Tudor -18.6% and G9a inh 50.1µM*.
`NCCNC(=O)Cn1c(=O)c2c3c(sc2n(Cc2ccccc2)c1=O)CCCC3` gave BAZ2B block inconclusive, Sfp inh -12.6%, HP1b binding inh -13.1%, JMJD2A Tudor -25.8% and G9a inh -30.9%[2.33 µM].
For COc1c(C)cccc1C(=O)NC(=S)Nc1cccc2nsnc12 the results were BAZ2B block -20.7%, TDP1 inh 3.5%, Sfp inh inconclusive, HP1b binding inh 36.1%, JMJD2A Tudor -2.1% and G9a inh 44.7µM*.
Screening O=C1NC(=O)N(Cc2ccccc2F)C1=O returned BAZ2B block -37.2%, Sfp inh inconclusive, HP1b binding inh 11.7%, JMJD2A Tudor -13.8% and G9a inh 22.4µM*.
Cc1ccc(/C=N/N2CCN(Cc3cccc4ccccc34)CC2)o1 was read as BAZ2B block 50.1µM*, TDP1 inh 10.7%, Sfp inh inconclusive, HP1b binding inh inconclusive, JMJD2A Tudor 50.1µM* and G9a inh 44.7µM*.
Screening O=C(CCn1nnc2ccccc21)N1CCC(O)(c2cccc(F)c2)CC1 returned BAZ2B block -2.4%, TDP1 inh 3.1%, Sfp inh 3.4%, HP1b binding inh -11.2%, JMJD2A Tudor 50.1µM* and G9a inh 8.3%.
